Test results as given in PubChem BioAssay AID1903 (Southern Research Specialized Biocontainment Screening …, 2009).
Several values for one entry are separate records, joined by “and”; a condition that tells them apart may be missing. Identical values can stand only once. About 1,200 (0.39%) of roughly 310,000 compounds were called active. No rule for the calls is given here. A selection follows. Measured potencies and affinities stand elsewhere.

What follows are compounds tested against Large T antigen (Simian virus 40) (UniProt P03070) (assay: SV40 large T antigen inhibitors, biochemical (AID 1903)). Details: SV40 large T antigen ATPase/helicase inhibition assay; at 20 µM; hits give high values.
Sequence of Large T antigen (Simian virus 40) (P03070 whole entry, looked up): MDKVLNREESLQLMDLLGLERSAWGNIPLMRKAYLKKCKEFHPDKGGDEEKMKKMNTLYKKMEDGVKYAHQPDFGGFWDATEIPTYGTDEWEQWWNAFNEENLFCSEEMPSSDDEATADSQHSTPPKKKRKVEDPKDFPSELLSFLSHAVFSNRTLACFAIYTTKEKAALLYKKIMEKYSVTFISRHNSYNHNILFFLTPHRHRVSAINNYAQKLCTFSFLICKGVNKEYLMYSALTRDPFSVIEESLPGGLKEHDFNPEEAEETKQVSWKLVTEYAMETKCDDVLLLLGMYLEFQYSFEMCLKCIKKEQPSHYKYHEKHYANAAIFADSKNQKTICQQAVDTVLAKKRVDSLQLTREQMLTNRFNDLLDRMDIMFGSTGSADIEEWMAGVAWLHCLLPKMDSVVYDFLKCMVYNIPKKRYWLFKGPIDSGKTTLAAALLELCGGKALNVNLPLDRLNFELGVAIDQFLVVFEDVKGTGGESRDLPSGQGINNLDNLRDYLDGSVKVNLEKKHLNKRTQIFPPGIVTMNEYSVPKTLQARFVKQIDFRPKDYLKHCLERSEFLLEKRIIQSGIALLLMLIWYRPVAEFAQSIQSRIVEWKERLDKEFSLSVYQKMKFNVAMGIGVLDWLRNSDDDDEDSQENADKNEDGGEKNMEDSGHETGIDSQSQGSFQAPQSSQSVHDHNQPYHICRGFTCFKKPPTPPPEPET

inhibition, inactive:
CC(C)C(=O)NNC(=O)c1csc(CS(=O)(=O)c2ccc(Cl)cc2)n1 9.42%
Cc1cnc(C(=O)NC2CCSc3ccccc32)cn1 (stereo not drawn) 9.84%
CC(C)[C@@H]1CC[C@@H](C)c2c(-c3ccccc3)n[nH]c21 -1.85%
COc1ccc2c(c1O)-c1ccccc1CCN(C)C2 20.8%
CN1CCC(=C2c3ccccc3C(O)c3ccccc32)CC1 (stereo not drawn) 5.26%
COc1cc2c(cc1OC)C(Cc1ccc(O)cc1)N(C)CC2 (stereo not drawn) 2.71%
CN1CCc2cccc3c2[C@@H]1Cc1ccc(O)c(O)c1-3 39.9%
COc1c(O)ccc2c1CN1CCc3cc4c(cc3C1C2)OCO4 (stereo not drawn) 58.7%
CN1CCc2cc3c(c4c2[C@H]1[C@H](O)c1ccccc1-4)OCO3 14.8%
CCC(C)NCCC(=O)Nc1ccc(Cl)c(S(=O)(=O)Nc2ccc(Cl)cc2)c1 (stereo not drawn) 7.37%
O=C(Nc1cccc(-c2nn[nH]n2)c1)c1ccc(Cl)s1 8.59%
Cc1cc(C(=O)Nc2cccc(C(=O)O)c2)c(C)o1 4.39%
CC(C)(C)c1cc(N)n(-c2ccc(C(=O)O)cc2)n1 11.4%
CCC(=O)N/N=C(\C)CC(=O)Nc1ccc2ccccc2c1 11.7%
COc1ccc(NC(=O)C/C(C)=N/NC(=O)c2cnccn2)cc1 -3.03%
C/C(CC(=O)Nc1ccc(N(C)C)cc1)=N\NC(=O)c1ccc(C(C)(C)C)cc1 9.71%
C/C(CC(=O)Nc1ccc(N(C)C)cc1)=N\NC(=O)c1ccc(F)cc1 29.8%
C/C(CC(=O)Nc1ccc(N(C)C)cc1)=N\NC(=O)c1ccccn1 28.2%
C/C(CC(=O)Nc1ccccn1)=N\NC(=O)c1ccc2ccccc2c1 -45.2%
Cc1ccc(N(Cc2ccc(C(=O)Nc3c(C)n(C)n(-c4ccccc4)c3=O)cc2)S(C)(=O)=O)cc1C 9.36%
O=C1[C@@H]2Cc3c([nH]c4ccccc34)C(c3ccccc3)N2C(=O)CN1CCO (stereo partly drawn) 9.64%
CCC(C)NC(=O)CCc1nnc2ccc(N3CCC(C)CC3)nn12 (stereo not drawn) 6.91%
Oc1ccc(Cl)cc1N=Nc1ccccc1 8.08%
Cc1ccc(N=Nc2ccc(N)cc2C)c(S(N)(=O)=O)c1 10.1%
O=S(=O)(O)c1cccc(N=Nc2c(O)ccc3ccccc23)c1 7.77%
Nc1cc(S(=O)(=O)O)cc([N+](=O)[O-])c1O 23%
C#CCOCCOCCOCCNc1nc(N2CCN(C(=O)C([C@@H](C)CC)n3cc(C(N)Cc4ccc(O)cc4)nn3)CC2)nc(N2CCN(C(=O)[C@H](CCC(=O)O)n3cc(C(N)Cc4ccc(O)cc4)nn3)CC2)n1 (stereo partly drawn) 18.6%
CN(CC(=O)Nc1ccc(Cl)cc1)CC(=O)Nc1ccc(F)c(F)c1F -109%
O=C(NCc1ccccn1)C1CCCN(S(=O)(=O)c2cccc3nsnc23)C1 (stereo not drawn) 9.56%
O=C(c1ccc(Oc2ccc(C(F)(F)F)cc2[N+](=O)[O-])cc1)N1CCOCC1 1.7%
O=C(Nc1cccc(Br)c1)c1ccc(CN2CCc3ccccc3C2)cc1 6.55%
Nc1nc(Nc2ccccc2)nc(N2CCOCC2)c1[N+](=O)[O-] 0.42%
CCOC(=O)c1cc(CC)sc1N 14.6%
CCOC(=O)c1cc(-c2ccccc2)sc1N 6.85%
Nc1sc(-c2ccccc2)cc1C(=O)O 4.81%
COC(=O)c1cc(-c2ccccc2)sc1N 11.1%
CC(OC(=O)c1oc2ccccc2c1CSC1CCCCC1)C(=O)NC(N)=O (stereo not drawn) 6.96%
Cc1[nH]c2ccc(C(=O)NCCCN3CCN(C)CC3)cc2c1C 15.6%
O=C(/C=C/c1ccccc1)N1CCN(c2ccc([N+](=O)[O-])c(N3CCOCC3)c2)CC1 9.06%
CC(=O)N1CCN(c2ccc(NCc3ccc(C)cc3)cc2)CC1 14.1%
CC(=O)N1CCN(c2ccc(NCc3ccccc3)cc2)CC1 8.55%
Cc1ccc(CNc2ccc(N3CCOCC3)cc2)s1 14.2%
CCc1ccc(CNc2ccc(N3CCN(C(C)=O)CC3)cc2)cc1 9.55%
COc1ccc(CNC(=O)CCCn2nc(C)c3c(C)n(-c4ccccc4)nc3c2=O)cc1 12.9%
CCOc1ccccc1-c1noc(CCC(=O)Nc2cccnc2)n1 10.5%
C=C(C)COc1ccc(-c2n[nH]c(C)c2-c2ccc(OC)c(OC)c2)c(O)c1 13.9%
COc1ccc(-c2c(-c3ccc(OCC(=O)NN)cc3O)n[nH]c2C)cc1OC 5.82%
N#C[C@H]1C2OC2c2ccccc2N1C(=O)c1ccccc1 (stereo partly drawn) 3.71%
O=c1cc(CO)oc(CN2CCN(c3ccccc3)CC2)c1O 3.29%
COc1ccc(Cl)cc1NC(=S)Nc1cccnc1 5.19%
CC(=O)O[C@]1(C(C)=O)CC[C@H]2[C@@H]3C=C(C)C4=CC(=O)CC[C@]4(C)[C@H]3CC[C@@]21C 24.3% and 8.14%
CC(=O)O[C@]1(C(C)=O)CC[C@H]2[C@@H]3C[C@H](C)C4=CC(=O)CC[C@]4(C)[C@H]3CC[C@@]21C 21.1% and 1.31%
CC(=O)O[C@]1(C(C)=O)CCC2C3C=C(C)C4=CC(=O)CC[C@]4(C)C3CC[C@@]21C (stereo partly drawn) 6.68%
Cc1ccccc1NC(=O)CN1C(=O)COc2ccc(S(=O)(=O)N3CCCC3)cc21 2.93%
O=C(Nc1ccncc1)Nc1ccc(Cl)cc1 10.4%
Cc1cc(C(=O)NCc2ccco2)c2cc(F)ccc2n1 5.22%
CCCCn1c(N)c(N(CCC(C)C)C(=O)c2cc(-c3ccco3)nc3ccccc23)c(=O)[nH]c1=O 28.5%
CCOc1ccc(C(=O)NC2CC(=O)N(c3ccc4c(c3)OCCO4)C2)cc1 (stereo not drawn) 30.1%
